Activity calls are given as the source filed them.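 How the source made its calls, unless noted: active means inhibition of the reporter signal at or above 50%; inactive means inhibition below 50%.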

Usually inhibition stands for the drop in the measured response relative to a control, in per cent.

The nature of assay [1]: inhibitors of TNFa-induced NFkB p65 translocation, primary screen, imaging, HUVEC, MLSMR starter and 10KST1 sets (AID 438;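 active means inhibition above 20% together with a positive visual image hit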;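 further: compound added about 3h40 before a 20 min TNFalpha stimulation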;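 on inhibition: signal is the nuclear over cytoplasmic p65 intensity ratio per well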). As to conditions: HUVEC TNFa-induced p65 nuclear translocation; cell count: measured here: nuclei count (cytotoxicity indicator), at 2.08 µM; inhibition: at 2 µM, stronger effect = higher value, 0% TNFa-plus-vehicle, 100% no-TNFa wells.
A short description of assay [2]: inhibitors of mutant huntingtin aggregation, primary screen, imaging, exon1htt(103Q)mCFP cells, high-content imaging (AID 483;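 active means visual image review flags a hit and inhibition of aggregation exceeds 20%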;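 further: compound exposure lasted 3 days before fixation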;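 on nuclei count: percent of the per-plate median nuclei count of sample wells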). As to conditions: exon1htt(103Q)mCFP cell line, aggregate imaging, at 2 µM; inhibition of aggregation: stronger effect = higher value; nuclei count: measured here: cell count, toxicity.
Assay [3] can be described thus: inhibitors of E-selectin induction by TNFa, primary screen, imaging, HUVEC, immunofluorescence, MLSMR starter and 10KST1 sets (AID 487;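 active means visually confirmed hit in the image check and inhibition above 20%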;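 on inhibition: signal is fraction of cell area covered by stained E-selectin grains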;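 on nuclei count: 100% = median nuclei count of all wells on the same plate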). The settings on record: HUVEC TNFalpha-induced E-selectin immunofluorescence imaging, at 2 µM; inhibition: stronger effect = higher value; nuclei count: measured here: cell number, toxicity.
The target of assay [4] is Voltage-gated potassium channel subunit beta-2 (Rattus norvegicus) (UniProt P62483). The experiment in a line: KvBeta enzyme negative modulators, primary screen, biochemical, NADPH fluorescence (AID 622;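 active means fluorescence slope higher than the sample average by over 3 SD, cut at about -0.22 in these data, passing the limit was not always enough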;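 further: slope of raw intensity against log time taken from 70 to 1610 s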). The settings on record: recombinant KvBeta, 4-cyanobenzaldehyde reduction, at 10 µM, stronger effect = higher value.
Voltage-gated potassium channel subunit beta-2 (Rattus norvegicus), sequence (P62483 whole entry, looked up): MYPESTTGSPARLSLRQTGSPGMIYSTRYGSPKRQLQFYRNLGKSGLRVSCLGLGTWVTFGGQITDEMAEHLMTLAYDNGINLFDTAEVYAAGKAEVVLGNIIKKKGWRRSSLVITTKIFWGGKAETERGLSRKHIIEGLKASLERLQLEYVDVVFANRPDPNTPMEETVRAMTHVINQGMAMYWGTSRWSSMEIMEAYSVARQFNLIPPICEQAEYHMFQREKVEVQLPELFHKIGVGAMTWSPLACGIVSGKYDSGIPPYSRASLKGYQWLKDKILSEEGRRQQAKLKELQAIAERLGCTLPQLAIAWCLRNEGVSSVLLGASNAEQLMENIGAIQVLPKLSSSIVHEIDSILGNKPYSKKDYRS
The target is the same in assay [5]. Description: KvBeta positive modulators, primary screen, biochemical, NADPH fluorescence (AID 623;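 active means NADPH fluorescence slope more negative than the mean of all samples by about 3 SD, 99.7% confidence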;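 further: fluorescence intensity change per second fitted from 20 to 320 s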). The settings on record: Recombinant KvBeta, NADPH fluorescence decrease slope, 10 min; at 10 µM; stronger effect = lower value.
Assay [6] has as its target Alpha-2C adrenergic receptor (Homo sapiens) (UniProt P18825). The experiment in a line: modulators of alpha2C/GIRK thallium flux, primary screen, cell-based, HEK293 alpha2C/GIRK1/2 (AID 624;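 active means fluorescence slope after compound addition differing from the mean of all screened samples at 99.7% confidence, in either direction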;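 further: slope of fluorescence ratio to pre-addition baseline per second over 15 to 24 s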). As to conditions: thallium flux BTC fluorescence, at 10 µM, actives lie on both sides.
Assay [7] in a line: inhibitors of Sendai virus-induced IRF3 signaling, primary screen, TLR/RLR signaling modifier project, cell-based, Sendai virus stimulus, luciferase, 10K MLSCN set (AID 602276;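 active means inhibition at or above 50% at 10 µM; inactive means inhibition below 50%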;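 further: firefly luciferase from ISG56 promoter only with Renilla not read in this screen; 0% = Sendai virus plus DMSO and 100% = medium plus DMSO without virus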). As to conditions: HEK293 RL24 IRF3 luciferase reporter, at 10 µM, stronger effect = higher value. A general note: In a reporter assay the amount or activity of a reporter protein is the signal.
The nature of assay [8]: inhibitors of poly I:C-induced TLR3 signaling, primary screen, cell-based, poly I:C stimulus, luciferase, 10K MLSCN set (AID 602277). The settings on record: HEK293-TLR3 RL24 IRF3 luciferase reporter, at 10 µM, stronger effect = higher value.

Alpha-2C adrenergic receptor (Homo sapiens), sequence (P18825 whole entry, looked up): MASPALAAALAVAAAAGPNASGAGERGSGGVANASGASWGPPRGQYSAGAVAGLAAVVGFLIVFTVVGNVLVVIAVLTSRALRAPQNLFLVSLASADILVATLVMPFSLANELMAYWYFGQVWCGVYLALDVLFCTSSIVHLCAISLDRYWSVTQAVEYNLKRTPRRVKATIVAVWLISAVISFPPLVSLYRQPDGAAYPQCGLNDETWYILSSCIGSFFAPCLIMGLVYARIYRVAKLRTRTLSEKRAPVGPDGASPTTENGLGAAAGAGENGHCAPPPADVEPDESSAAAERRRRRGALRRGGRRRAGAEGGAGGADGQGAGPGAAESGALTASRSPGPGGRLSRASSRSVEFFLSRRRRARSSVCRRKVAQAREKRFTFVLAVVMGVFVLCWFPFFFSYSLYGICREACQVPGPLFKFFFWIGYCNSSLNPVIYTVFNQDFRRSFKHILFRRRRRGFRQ

With `Cc1cc(C)c2c(=O)n(CC(=O)NCCCN3CCN(c4ccccc4F)CC3)sc2n1`, the cell count in assay [1] came to 725. Moreover, the inhibition in assay [1] was -2.8% (inactive); in assay [3] it was -81.4% (inactive); in assay [7] it was 12% (inactive); in assay [8], 34.1% (inactive). Moreover, in assay [2], the inhibition of aggregation is 2.8% (inactive). For the same molecule, the values for the nuclei count in assay [2] and in assay [3] were 105% and 119%, respectively. In assay [4], the fluorescence slope was -0.525 (inactive). For the same molecule, in assay [5], the NADPH fluorescence slope was -4.4e-05 (inactive). For the same molecule, in assay [6], the slope was 0.00504 (inactive).

Turning to `CC(C)c1nnc(NC(=O)C2CCCCC2)s1`, in assay [1], the cell count was determined as 571. In addition, the inhibition was -5.2% (inactive) in assay [1], 20.2% (inactive) in assay [3], -16.4% (inactive) in assay [7] and -54.8% (inactive) in assay [8]. Besides, the inhibition of aggregation in assay [2] is 22.8% (inactive). Besides, the nuclei count turned out to be 40.4% in assay [2] and 76.2% in assay [3]. Further, the fluorescence slope in assay [4] was -0.421 (inactive). Also, the NADPH fluorescence slope in assay [5] is -6.4e-05 (inactive). The slope in assay [6] was 0.00517 (inactive).

For the molecule `COc1cccc(CNc2nc3nc(C)c(Cl)c(C)n3n2)c1`, in assay [1], the cell count came out at 343. For the same molecule, the inhibition in assay [1] was 2.8% (inactive); in assay [3], 50.1% (inactive); in assay [7], -16.5% (inactive); in assay [8] it was 98.2% (active). Moreover, the inhibition of aggregation in assay [2] was -5% (inactive). In addition, the nuclei count in assay [2] was found to be 86.4%; in assay [3], 83.7%. In assay [4], the fluorescence slope is -0.375 (inactive). For the same molecule, in assay [5], the NADPH fluorescence slope is 2.9e-05 (inactive). In assay [6], the slope is 0.00679 (inactive).

Regarding `Cc1ccc(C2=N/C(=C/N3CCOCC3)C(=O)O2)cc1`, in assay [1], the cell count was 302. Further, the inhibition in assay [1] is 3.3% (inactive); in assay [3], 8.3% (inactive); in assay [7] it was -49.1% (inactive); in assay [8], -197% (inactive). Besides, the inhibition of aggregation in assay [2] was 14% (inactive). Also, the nuclei count in assay [2] came to 96.4%; in assay [3], 98.9%. The fluorescence slope in assay [4] was -0.512 (inactive). In addition, the NADPH fluorescence slope in assay [5] was -2.4e-05 (inactive). Also, the slope in assay [6] was 0.00711 (inactive).

In the case of `Cc1ccc(-c2noc(CCC(=O)NC3CCCc4ccccc43)n2)cc1` (stereo not given), the cell count in assay [1] is 377. In addition, the inhibition in assay [1] is -2% (inactive); in assay [3], -27.6% (inactive); in assay [7] it was 19.1% (inactive); in assay [8], 18.8% (inactive). In assay [2], the inhibition of aggregation was 5.2% (inactive). Moreover, the nuclei count in assay [2] worked out at 108%; in assay [3], 85.8%. In addition, the fluorescence slope in assay [4] was -0.411 (inactive). Further, the NADPH fluorescence slope in assay [5] is -3.2e-05 (inactive). Also, the slope in assay [6] is 0.00255 (inactive).

As to `COc1ccc(S(=O)(=O)Nc2ccc3c(c2)OCO3)cc1Cl`, the cell count in assay [1] was 625. The inhibition in assay [1] is 7% (inactive); in assay [3], -9.8% (inactive); in assay [7] it was 10.6% (inactive); in assay [8], 12.9% (inactive). Besides, in assay [2], the inhibition of aggregation was -18.4% (inactive). For the same molecule, the nuclei count in assay [2] and in assay [3] was 101% in each case. Besides, in assay [4], the fluorescence slope is -0.392 (inactive). The NADPH fluorescence slope in assay [5] was -6.9e-05 (inactive). Further, in assay [6], the slope is 0.00299 (inactive).

In the case of `CCn1c(C(=O)N2CCC(C(=O)N3CCN(c4ccccn4)CC3)CC2)cc2sccc21`, the cell count in assay [1] was 663. Moreover, the inhibition in assay [1] was -12.8% (inactive); in assay [3] it was -79.6% (inactive); in assay [7], -5.71% (inactive); in assay [8], -29% (inactive). Moreover, in assay [2], the inhibition of aggregation was 27.4% (inactive). The nuclei count was determined as 105% in assay [2] and 121% in assay [3]. For the same molecule, the fluorescence slope in assay [4] is -0.578 (inactive). Besides, the NADPH fluorescence slope in assay [5] was -4.7e-05 (inactive). For the same molecule, the slope in assay [6] is 0.00642 (inactive).

On to `O=C(CCn1c(=O)sc2ccccc21)Nc1nccs1`, for which the cell count in assay [1] was 575. Also, the inhibition is -22.3% (inactive) in assay [1], -53% (inactive) in assay [3], -21.2% (inactive) in assay [7] and -66.6% (inactive) in assay [8]. Moreover, in assay [2], the inhibition of aggregation was 4.1% (inactive). In addition, the nuclei count in assay [2] came out at 65.7%; in assay [3] it was 98.6%. The fluorescence slope in assay [4] is -0.618 (inactive). In assay [5], the NADPH fluorescence slope was 3e-05 (inactive). Further, the slope in assay [6] was 0.00595 (inactive).

In the case of `CN(C)c1ccnc(NCc2ccccc2)c1C#N`, the cell count in assay [1] was 286. Further, the inhibition in assay [1] is 2.1% (inactive); in assay [3], -62% (inactive); in assay [7] it was -8.5% (inactive); in assay [8], -26.6% (inactive). Besides, the inhibition of aggregation in assay [2] was 19% (inactive). Besides, the nuclei count in assay [2] stood at 72.9%; in assay [3], 112%. In assay [4], the fluorescence slope is -0.411 (inactive). The NADPH fluorescence slope in assay [5] was -3.6e-05 (inactive). Moreover, the slope in assay [6] is 0.00526 (inactive).

As to `COC(=O)c1[nH]c(C)c(/C(O)=C2\C(=O)C(=O)N(CCN3CCOCC3)C2c2cccs2)c1C` (stereo not given), the cell count in assay [1] amounted to 450. The inhibition was -4.8% (inactive) in assay [1], -53.2% (inactive) in assay [3], 15.2% (inactive) in assay [7] and 11.2% (inactive) in assay [8]. In addition, the inhibition of aggregation in assay [2] was 2.2% (inactive). Further, the nuclei count worked out at 96.3% in assay [2] and 126% in assay [3]. Also, the fluorescence slope in assay [4] was -0.254 (inactive). Further, the NADPH fluorescence slope in assay [5] is -2.8e-05 (inactive). Moreover, in assay [6], the slope is 0.00576 (inactive).

Values taken from PubChem BioAssay.
